Screens deposited in PubChem by several laboratories.
Rows were chosen to be rich in hits. Some 4.2% of all compounds tested hit in one or more screens of this group.
NALP3 yeast inh = NALP3 inflammasome inhibitors in reconstituted yeast, primary screen, luminescence, uHTS; AID 2825, 2010; inhibition, % at 10 µM; 330,000 compounds, 0.39% hits; Yeast reconstituted NLRP3/ASC/caspase-1, beta-gal luminescence, 24 h;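 active = inhibition of 50% or more; inactive = inhibition below 50%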;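 also: plate controls were induced DMSO wells for no effect and uninduced yeast grown without galactose for full effect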
tim10-1 inh = growth inhibitors of tim10-1 mutant yeast, primary screen, luminescence, uHTS | S. cerevisiae tim10-1 ts strain growth, BacTiter-Glo, 24 h | inhibition, % at 20 µM | AID 463190, 2010 | 330,000 compounds, 2.2% hits;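 active = inhibition of at least 40%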;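 also: mutant grown at 25 °C; 0% = DMSO wells with yeast and 100% = wells holding no yeast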
tim23-1 inh = growth inhibitors of tim23-1 mutant yeast, primary screen, luminescence, uHTS. S. cerevisiae tim23-1 growth, BacTiter-Glo luminescence, 24 h. 330,000 compounds, 1.3% hits. inhibition, % at 20 µM. AID 463212, 2010;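 active = growth inhibition of the mutant yeast at or above 50%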;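 also: temperature-sensitive mutant grown at 25 °C; plate controls were DMSO-treated mutant yeast for no effect and medium wells lacking yeast for full effect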
TIM10 inh = growth inhibitors of isogenic TIM10 control yeast, primary screen, counter-screen for tim10-1 yeast inhibitor project, luminescence, uHTS | S. cerevisiae TIM10 strain growth, BacTiter-Glo luminescence, 24 h | inhibition, % at 10 µM | 330,000 compounds, 1.4% hits;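 active = inhibition of 40% or more at the single tested concentration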;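 also: wild-type TIM10 isogenic control strain grown at permissive 25 °C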
NALP1 yeast inh = NALP1 inflammasome inhibitors in reconstituted yeast, colorimetric, S. cerevisiae, triplicate retest; AID 2071, 2009; 280,000 compounds, 0.61% hits; inhibition, % at 10 µM; S. cerevisiae NALP1/ASC/caspase-1 growth, X-gal OD620, 72 h; in the data active = inhibition mostly above about 24%, no sharp cut-off; inactive = mostly below about 32%
V-ATPase pH = regulators of yeast V-ATPase proton pumping, primary screen, pHLuorin cytosolic pH fluorescence; S. cerevisiae; response, % at 10 µM; 350,000 compounds, 0.37% hits; in the data active = response mostly above about 7.3%, no sharp cut-off; inactive = mostly below about 5.4%; also: actives read high
Numbers without * were called inactive; · = no result shown.

SMILES	NALP3 yeast inh	tim10-1 inh	tim23-1 inh	TIM10 inh	NALP1 yeast inh	V-ATPase pH
Oc1ccc2c3c1OC1c4oc5ccccc5c4C[C@@]4(O)[C@@H](C2)N(CC2CC2)CC[C@]314 (some centres undefined)	7	13	15	3	·	1
Cc1ccc(N=C(N(C)C)P(=O)(N(C)C)N(C)C)cc1	11	0	35	-1	24*	1
CC1NCCC2(O)CCCCC12 (centres undefined)	-12	18	15	12	-1	0
CN(C)[C@@H]1C(=O)C(C(N)=O)=C(O)[C@@]2(O)C(=O)C3=C(O)c4c(O)ccc(Cl)c4[C@@](C)(O)C3C[C@@H]12 (some centres undefined)	·	·	·	·	132*	0
COC(=O)[C@@H]1[C@@H](C(=O)OC)C2(c3ccccc3-c3ccccc32)N(c2ccc(Cl)cc2)N1C#N	9	33	26	21	-5	-5
c1cncc(CNC2CCCC2)c1	14	-1	-4	7	30*	-1
C[C@]12CCC3C(CC[C@H]4C[C@H](O)CC[C@]34C)C1CC(=O)[C@@H]2O (some centres undefined)	49	-5	22	-19	·	13*
CN(C)C(=O)Oc1ccc2nnc3ccnn3c2c1	13	-2	0	1	8	-1
Cn1c(O)c(/C=N/N2CCOCC2)c(=O)n(-c2ccccc2)c1=S	8	0	8	13	37*	5
O=C(O)c1c[nH]c2ccc(S(=O)(=O)N(CCCl)CCCl)cc12	8	3	-2	8	40*	1
O=c1c2cc(Br)ccc2[nH]c(=S)n1-c1ccccc1	2	15	-28	9	-4	6
CN(C)C(=S)SSC(=S)N(C)C	·	·	·	·	64*	3
COc1ccc(C(O)CNC(C)C)c(F)c1OC (centres undefined)	17	-3	15	-6	·	27*
CC[N+](C)(CC)CCCCOc1ccc2c(c1)C(=O)c1cc(OCCCC[N+](C)(CC)CC)ccc1-2	-9	6	-12	-8	22	0
Cc1ccc(-c2nn(Cc3ccccc3)cc2C(=O)O)cc1	-4	-9	2	-17	·	-4
CCOC(=O)C1=C(N)OC2=C(C(=O)CCC2)[C@]12C(=O)N(CC(N)=O)c1ccccc12	-10	-10	-2	9	36*	-2
CCOc1cccc(N2C(=O)CC(=O)NC2=O)c1	10	9	11	6	14	-3
CC(CN1CCOCC1)C(C#N)(c1ccccc1)c1ccccc1 (centres undefined)	·	·	·	·	·	8
COc1ccc2oc3c(c2c1)NC(=O)CN=C3c1ccccc1	13	23	15	18	23*	5
COc1ccc(CC(C)NCCc2ccc(OC)c(OC)c2)cc1 (centres undefined)	8	0	11	-12	9	2
CC(=NCc1ccco1)c1c(O)n(C)c(=O)n(C)c1=O	9	12	8	8	42*	-1
Cc1ccc(Cn2cc(C=O)c(-c3ccc(F)cc3)n2)cc1	24	29	49	20	30	0
O=C1NC(=S)N(c2ccccc2F)C(=O)/C1=C\c1cccs1	13	29	44	-3	24	0
CN(C)c1ccc(C=C(C#N)C#N)cc1	31	32	20	12	21	6
O=c1c2ccccc2[nH]c(=S)n1-c1ccc(Br)cc1	25	4	14	-6	33*	-1
COCCCn1c(N)c(C(=O)OC(C)COC)c2nc3ccccc3nc21 (centres undefined)	3	-2	20	4	0	-9
CCCCn1c(O)c(C(CC)=NCCN2CCOCC2)c(=O)[nH]c1=O	27	2	8	-2	44*	6
O=c1[nH]c(=S)n(Cc2ccc(F)cc2)c(O)c1/C=N/N1CCCCCC1	8	20	0	-1	46*	1
CCC(=NCc1ccco1)c1c(O)n(C)c(=O)n(C)c1=O	3	1	-11	-17	·	3
